According to PubChem BioAssay AID651602 (The Scripps Research Institute Molecular Screening Center, 2012):
Several values for one entry are separate records, joined by “and”; a condition that tells them apart may be missing. Equal entries are not always repeated. Hit rate of the full screen: of about 360,000 compounds, about 950 (0.26%) were called active. The full list was thinned out, with actives kept by preference. Values without a mark were called inactive. Cut-off read from the data, not from the text of the source: active = inhibition above about 11%; inactive = the rest.

Experiment: reduced absorbance of E. coli cultures with phage – HTS, RecBCD inhibitor project, primary screen (AID 651602)
Settings: growth absorbance, at 11.9 µM, active compounds read high

Compound | inhibition
CC1(C(=O)NS(=O)(=O)c2ccccc2)CCN1C(=O)Cc1ccc(-c2ccccc2)cc1 (stereo not drawn) | -0.69%
COC(=O)N1Cc2ccnnc2CC1c1ccccc1Br (stereo not drawn) | 3.01%
CC(C)CNc1cccc2c1S(=O)(=O)N[C@H](CC(C)C)CO2 | 2%
CCCCC(=O)NC(c1ccc(OC)c(OC)c1)c1ccc2cccnc2c1O (stereo not drawn) | 21.1% (active)
CCOC(=O)c1ccc(NC(=O)CCn2c(=O)oc3ccccc32)cc1 | 1.49%
CCOc1ccc(C(CCc2ccccc2)NC(=O)c2ccc(OC)c(OC)c2)cc1OCC (stereo not drawn) | -0.08%
COc1c(N2CCN(C(=S)Nc3ccccc3F)C(C)C2)c(F)cc2c(=O)c(C(=O)O)cn(C3CC3)c12 (stereo not drawn) | 99.2% (active)
OC(c1ccc(Cl)cc1)c1ncc(-c2ccc(Cl)cc2)[nH]1 (stereo not drawn) | 7.68%
Cc1cccc(NC(=O)CCn2c(=O)oc3ccccc32)c1 | 0.64%
CCCOc1ccc(Cl)cc1Nc1nc(NCCO)nc(N2CCCC2)n1 | 0.63%
COC(=O)c1cc2c(c3c4cc(F)ccc4n(S(=O)(=O)c4ccccc4)c13)C(=O)N(Cc1ccccc1OC)C2 | 0.23%
O=C(CC(O)(C(F)(F)F)C(F)(F)F)Nc1ccc(Cl)c(Cl)c1 | 15.6% (active)
C=CCN=C1NC(c2cccc(C(F)(F)F)c2)C(C(=O)OC)=C(C)N1C (stereo not drawn) | 2.4%
O=S1(=O)c2c(cccc2N2CCCCC2)O[C@H](COCc2ccccc2)CN1C1CC1 | 1.52%
CCn1cc(S(=O)(=O)c2cccc(C)c2)c(=O)c2cc(F)c(N3CCN(C)CC3)cc21 | 0.96%
CC(C)CNc1cccc2c1S(=O)(=O)N[C@H](C)CO2 | 5.2%
CC(C)(C)OC(=O)N/N=C/c1ccc(C(=O)O)cc1 | 1.87%
Cc1ccc(/C=N/NC(=O)C2=NNC(c3ccccc3)(c3ccccc3)C2)c(O)c1 | 16.3% (active)
Cc1ccc(NC(=O)N2c3ccccc3SC2c2ccco2)c(C)c1 (stereo not drawn) | 5.53%
COc1ccc(S(=O)(=O)Nc2ccc3c(c2)C(=O)N([C@H](C)CO)C[C@H](C)[C@@H](CN(C)C)OCCCC[C@H](C)O3)cc1 | 2.32%
Cc1cn(C2C=CC(CO)O2)c(=O)[nH]c1=O (stereo not drawn) | 19.9% (active)
CCOC(=O)N1CCN(C(=O)C[C@H]2C[C@@]3(C(=O)OC)C(=C[C@H](C4CCCC4)O[C@@H]3C)N(Cc3ccccc3)C2=O)CC1 | -1.47%
C=CC1=CCN(S(=O)(=O)C(C)(C)C)[C@@H]1CCO | 1.03%
CC1(C(=O)NS(=O)(=O)c2ccccc2)CCN1C(=O)c1ccccc1 (stereo not drawn) | 2.52%
O=C(NNC(=O)c1cc(S(=O)(=O)N2CCCCC2)ccc1Cl)c1ccccc1O | 1.7%
O=C(O)Cn1cnc2c(NCc3ccccc3)ncnc21 | -1.71%

Compound | inhibition
NC(=S)NN=Cc1ccc(OC(=O)COc2cc(Cl)c(Cl)cc2Cl)cn1 | 11.6% (active)
Cc1ccc(NC(=O)CCC(=O)N/N=C/c2ccco2)c(C)c1 | 0%
COC(=O)c1c(-c2ccc(OC)cc2)c2c(c3c4ccccc4n(S(=O)(=O)c4ccc(C)cc4)c13)C(=O)N(C)C2 | 1.94%
O=c1ccc2c(-c3ccccc3S(=O)(=O)O)c3ccc(O)c(O)c3oc-2c1O | 12.7% (active)
O=C1Nc2ccccc2C1=NN=Cc1ccco1 | -0.54%
CO/N=C(\C(=O)N[C@@H]1C(=O)N2C(C(=O)O)=C(COC(C)=O)CS[C@H]12)c1csc(N)n1 (stereo in doubt) | 101% (active) and 100% (active) and 99.7% (active)
S=C(NCC1COc2ccccc2O1)Nc1ccc(Br)cc1 (stereo not drawn) | 11.1% (active)
COc1cccc(NC(=O)N(C)C[C@@H]2OCc3cn(nn3)CCCC(=O)N([C@@H](C)CO)C[C@H]2C)c1 | 1.68%
O=C1CCC(=O)N(O)CCCCCNC(=O)CCC(=O)N(O)CCCCCNC(=O)CCC(=O)N(O)CCCCCN1 | 23.5% (active)
CN1CCCc2nc(-c3ccccc3)ccc21 | 2.87%
C=CCN=C1NC(c2ccccc2)C(C(=O)OC)=C(C)N1Cc1ccc(C(F)(F)F)cc1 (stereo not drawn) | 3.49%
CCCCCCCCN1C(=O)[C@@H](CC(=O)NCCCC)C[C@@]2(C(=O)OC)C1=C[C@H](C(C)(C)C)O[C@@H]2C | 3.8%
COC(=O)C1=C(C)N(Cc2ccccc2C(F)(F)F)C(=NCc2ccc(OC)cc2)NC1c1cccc(C(F)(F)F)c1 (stereo not drawn) | 5.38%
O=S1(=O)c2ccc(Br)cc2-n2nncc2CN1Cc1cccc(Cl)c1 | -0.4%
C#CCN([C@@H](C)C(=O)OCC)S(=O)(=O)c1ccc(Br)cc1F | 1.36%
CCOC(=O)C1=C(CSc2nnnn2C)N(C)C(=O)NC1c1ccccc1 (stereo not drawn) | 3.2%
CCN1C(=O)N[C@@H]2C[C@H](C(=O)N3CCCC3)[C@H](C)[C@H](c3ccccc3)C[C@@H]21 | 4.26%
O=S1(=O)c2c(cccc2N2CCCC2)O[C@H](COCc2ccccc2)CN1C1CC1 | 2.78%
CC(C)(C)C(c1nc2ccccc2[nH]1)n1c(Cc2csc3ccccc23)nc2ccccc21 (stereo not drawn) | -0.16%
CCOC(=O)C1CSCCS(=O)(=O)N1Cc1ccc(Cl)cc1 (stereo not drawn) | 0.55%
CN[C@H]1C[C@H]2c3[nH]c4c(-c5ccccc5)cccc4c3CCN2C(=O)[C@H]1[C@H](C)O | 1.58%
CC(C)Oc1ccc(/C=N/NC(=O)c2nnn(-c3nonc3N)c2CN(C)C2CCCCC2)cc1 | 2.44%
CC(=O)NN1C(=O)c2ccccc2NC1c1ccccc1 (stereo not drawn) | -1.19%
C=CCNC(=O)CSc1nc2sc(C)c(C)c2c(=O)[nH]1 | 97.6% (active)
Cc1cccc(NC(=O)c2ccc([N+](=O)[O-])o2)c1 | 14.2% (active)
Cc1ccc(C)c(CN2CCC(CNC(=O)C3CCCN(c4ncnc5c4nc4n5CCCCC4)C3)CC2)c1 (stereo not drawn) | 3.47%

Compound | inhibition
Cc1[nH]nc2c1C(c1ccc(Br)cc1)NC2=O (stereo not drawn) | 2.87%
C=CCn1c(=O)c(C(=O)Nc2ncccc2O)c(O)c2ccccc21 | 3.7%
CC1(C(=O)NS(=O)(=O)c2ccccc2)CCN1C(=O)C/C=C/c1ccccc1 (stereo not drawn) | 13.4% (active)
CC1CCN(C(=O)Cn2cc(C(=O)c3ccco3)c3ccccc32)CC1 | 2.64%
Cc1cccc(-c2cnc(C(O)c3ccc4ccccc4c3)[nH]2)c1 (stereo not drawn) | 2.34%
Cc1ccc(NC(=O)Nc2nnc(-c3ccncc3)s2)cc1 | 12.4% (active)
CC1CCCN(c2cccc3c2S(=O)(=O)N(Cc2ccc(F)cc2)[C@@H](C)[C@H](c2ccccc2)O3)C1 (stereo partly drawn) | 1.59%
COc1ccc(-c2ccccc2C2Cc3nnccc3CN2C(=O)Nc2ccccc2)cc1 (stereo not drawn) | 3.48%
CC(C)[C@@H](C)/C=C/[C@@H](C)[C@H]1CC[C@@H]2[C@]1(C)CCC1[C@]23C=C[C@]2(C[C@@H](O)CC[C@]12C)N(c1ccc([N+](=O)[O-])cn1)O3 (stereo partly drawn) | -0.39%
COc1ccc(C2=CN(Cc3ccccc3)C(c3ccc(OC)cc3)CC2=O)cc1 (stereo not drawn) | 3.64%
CC(=O)N1C[C@@H](CO)[C@@H](N(C)C(=O)C(C)(C)C)C[C@H]1c1ccccc1Br | 2.5%
Cc1cccc(C)c1NC(=O)CN1CCN(c2ccc(F)cc2)CC1 | 2.55%
CC(c1cccnc1)N(CCN(C)C)C(=O)Nc1ccc(Cl)c(Cl)c1 (stereo not drawn) | 1.6%
O=C(COC(=O)COc1cc(Cl)c(Cl)cc1Cl)NC1CC1 | 3.17%
CC(=O)NC(c1cccs1)c1cc(Br)c2cccnc2c1O (stereo not drawn) | 18.8% (active)
Cc1ccc(N)cc1CN1CCN(c2ncc(Cc3ccccc3)cn2)CC1 | 1.25%
COc1cccc(CNC(=O)[C@H]2CCCN2C(=O)[C@H]2CCCN2C(=O)C2CCCCC2)c1 | 2.87%
CCN(CC)S(=O)(=O)c1ccc(N2CCCC2)c(NC(=O)c2ccc([N+](=O)[O-])o2)c1 | 0.78%
CCOc1ccc(N(CC(=O)NC2CCCCCC2)S(=O)(=O)c2c(C)[nH]c(=O)[nH]c2=O)cc1 | 80.4% (active)
O=C(NCc1ccccc1)[C@H]1CCCN1C(=O)[C@H]1CCCN1C(=O)N1CCOCC1 | 1.72%
O=C(NNS(=O)(=O)Cc1ccccc1)c1ccc([N+](=O)[O-])cc1 | 4.99%
O=C(Nc1ccc(F)cc1)C1CCN(C(=O)c2ccc([N+](=O)[O-])cc2)CC1 | 1.84%
OC(c1ccccc1)(c1ccccc1)C1CCN(CCCOc2ccc(-c3ccsc3)cc2)CC1 | -2.69%
CC1CN(C(=S)Nc2ccccc2F)CC(C)O1 (stereo not drawn) | 2.38%
Brc1ccc(COCCc2cn(Cc3ccccc3)c3ccccc23)cc1 | 2.34%
COC(=O)C1=C(C)N(Cc2cccc(C(F)(F)F)c2)C(=NCc2cccc(C(F)(F)F)c2)NC1c1ccccc1C(F)(F)F (stereo not drawn) | 9.37%
